Out of some 340,000 compounds screened, about 2,100 (0.62%) were called active. The list is a sample of the results. Measured potencies and affinities stand elsewhere. Values without a mark were called inactive.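 The calls were made as follows: active = first-screen hits whose inhibition reached a set limit at any dose in the follow-up dose series; inconclusive = inhibition above the set first-screen limit but never retested; inactive = the rest.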
Target: Rac GTPase-activating protein 1 (Homo sapiens) (UniProt Q9H0H5)
Sequence (Q9H0H5 whole entry, looked up): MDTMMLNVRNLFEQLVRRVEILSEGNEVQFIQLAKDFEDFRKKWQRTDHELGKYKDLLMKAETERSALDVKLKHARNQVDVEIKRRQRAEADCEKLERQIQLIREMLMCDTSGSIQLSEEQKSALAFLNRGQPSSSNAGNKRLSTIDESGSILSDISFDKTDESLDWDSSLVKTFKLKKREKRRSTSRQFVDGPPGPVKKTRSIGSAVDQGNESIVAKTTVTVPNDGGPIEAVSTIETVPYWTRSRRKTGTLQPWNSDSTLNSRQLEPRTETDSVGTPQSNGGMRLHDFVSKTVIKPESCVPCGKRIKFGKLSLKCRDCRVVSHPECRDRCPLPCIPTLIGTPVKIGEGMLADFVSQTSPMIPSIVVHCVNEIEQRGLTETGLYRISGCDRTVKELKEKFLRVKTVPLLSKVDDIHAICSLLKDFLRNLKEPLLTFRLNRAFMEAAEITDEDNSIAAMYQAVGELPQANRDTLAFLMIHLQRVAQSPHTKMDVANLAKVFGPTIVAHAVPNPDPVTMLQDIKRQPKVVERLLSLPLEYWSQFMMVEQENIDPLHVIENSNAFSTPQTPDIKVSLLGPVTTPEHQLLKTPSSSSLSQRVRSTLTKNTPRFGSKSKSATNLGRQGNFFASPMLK
Assay: MgcRacGAP GTPase-activating activity inhibitors, confirmation, biochemical, ADP Hunter fluorescence, primary and confirmatory (AID 624330);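 also: fluorescence reports GDP produced by GAP-driven GTP hydrolysis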
Settings: MgcRacGAP-stimulated Rac1 GTP hydrolysis, at 30 µM, active compounds read high, GST-tagged Rac1 F28L mutant substrate

| Compound | inhibition |
| --- | --- |
| O=C(COC(=O)Cc1ccc(Cl)cc1)NCc1cccs1 | 6.22% |
| COC(=O)c1ccccc1COn1c(=O)c(C)[n+]([O-])c2ccccc21 | 6.87% |
| COc1ccc(N2CCc3c(C)nc(SC)nc32)cc1 | 2.67% |
| CSc1nc(C)c2c(n1)N(c1ccc(F)cc1)CC2 | 11.7% |
| Cc1ccc(Cl)cc1N1CCN(S(=O)(=O)N2CCCCC2)CC1 | 8.42% |
| CN(c1ccccc1)S(=O)(=O)c1cccc(C(=O)NCc2ccccc2)c1 | 5.13% |
| CN(C)S(=O)(=O)c1cccc(C(=O)NCCc2ccccc2)c1 | 10.5% |
| CC(C)(C)NC(=O)C(c1ccccn1)N(C(=O)c1csnn1)C1CCCCC1 (stereo not given) | 2.75% |
| CCOC(=O)C1(Cc2ccccc2)CCN(Cc2csc(C(C)=O)c2)CC1 | 3.47% |
| O=C(CCCC(=O)c1ccccc1)Nc1ccc(F)cc1 | 4.81% |
| CC(=O)Nc1ccc(NC(=O)CC(c2ccccc2)c2ccccc2)cc1 | 11.3% |
| CC(=O)c1ccc(NC(=O)CCCC(=O)c2ccccc2)cc1 | 8.95% |
| O=C(CC(c1ccccc1)c1ccccc1)Nc1ccc(C(=O)O)cc1 | 13.2% |
| Cc1c(OCC(=O)N[C@@H](CSCc2ccccc2)C(=O)O)ccc2c3c(c(=O)oc12)CCC3 | 4.52% |
| CC(=O)c1cccc(-c2ccc3c(=O)[nH]c(Nc4ccccc4)cc3c2)c1 | 0.61% |
| COc1cc(-c2cc(-c3ccccc3)nc(SCC(=O)Nc3nccs3)c2C#N)cc(OC)c1OC | -0.01% |
| CCS(=O)(=O)Nc1cccc(C2=NN(S(=O)(=O)c3ccc(C)cc3)C(c3cccs3)C2)c1 (stereo not given) | -1.77% |
| CN1OC[C@@H]2CN(C(=O)CCc3ccccc3)[C@H](c3cccc(-c4ccc(C#N)cc4)c3)C[C@@H]21 | 4.81% |
| O=C(N1CCOCC1)N1CCN(C(c2ccccc2)c2ccccc2)CC1 | 5.11% |
| CC(C)Cc1nc(SCC(=O)NCC2CCCO2)c2c(=O)n(C)c(=O)n(C)c2n1 (stereo not given) | 5.52% |

| Compound | inhibition |
| --- | --- |
| COc1cccc(N2CCN(S(=O)(=O)c3ccc4ccccc4c3)CC2)c1 | -3.05% |
| Cc1cc(C)c(C)c(S(=O)(=O)N2CCN(c3ccccn3)CC2)c1C | 6.39% |
| Cc1ccc(C(=O)O)cc1S(=O)(=O)N1CCC(C(=O)O)CC1 | 3.35% |
| Cc1cc(C)c(C)c(S(=O)(=O)N2CCC(C(=O)N3CCN(c4ccc(F)cc4)CC3)CC2)c1C | 3.44% |
| CC(=O)c1ccc(N2CCN(S(=O)(=O)c3ccc4ccccc4c3)CC2)cc1 | 1.69% |
| Cc1ccc(N2CCN(S(=O)(=O)c3ccc(C)cc3)CC2)cc1 | 8.85% |
| Cc1cc(C)c(C)c(S(=O)(=O)N2CCN(C)CC2)c1C | 9.5% |
| Cc1ccc(S(=O)(=O)N2CCN(CC(=O)N3CCOCC3)CC2)cc1 | 6.79% |
| CCOc1cc(/C=C(\C#N)C(=O)Nc2ccccc2C(=O)O)ccc1OC(=O)c1ccc(C)cc1 | 12.7% |
| CCOC(=O)C1=C(N)n2c(s/c(=C\c3cccnc3)c2=O)=C(C#N)C1c1cccnc1 (stereo not given) | 9.67% |
| CCOc1ccc(NC(=O)CN2CC(c3ccccc3)CC2=O)cc1 (stereo not given) | 1.86% |
| CSc1cc(N2CCOCC2)nc(-c2ccccc2Cl)n1 | 2.89% |
| CCN1C(=O)[C@H]2[C@@H](c3ccc(-c4ccc(F)cc4)c(OC)c3)N[C@@](Cc3ccccc3)(C(=O)OC)[C@H]2C1=O | 0.02% |
| OC(CN1CCN(C(c2ccccc2)c2ccccc2)CC1)c1ccccc1 (stereo not given) | 8.44% |
| O=C(NCc1cccc(Cl)c1)C1CCC(=O)N(CCCN2CCCC2=O)C1 (stereo not given) | 10.9% |
| CN(C(=O)c1cccc(C#CC(C)(C)O)c1)C1CCCN(Cc2ccccc2F)C1 (stereo not given) | -6.83% |
| COc1ccc(N2CCN(C(=O)CSc3ccccc3)CC2)cc1 | 17.2% |
| O=C(CSc1ccccc1)N1CCN(c2ccccc2)CC1 | 10.2% |
| Cc1cnc(CNC(=O)c2ccc3oc(C(C)C)nc3c2)[nH]1 | -0.66% |
| Cc1cc(Cl)c(OCCCn2cncn2)c(Br)c1 | 13.1% |

| Compound | inhibition |
| --- | --- |
| Cc1cc(Cl)cc(Br)c1OCCCCn1cncn1 | 15.5% |
| O=c1c2ccccc2nnn1-c1ccccc1[N+](=O)[O-] | 10.5% |
| COc1cc(C(=S)N2CCCCC2)ccc1O | 13.6% |
| COc1cc(C(=S)N2CCCC2)ccc1O | 24.9% |
| O=C(OCc1ccccc1)N1CCC2CC1c1cc(N3CCNCC3)ccc12 (stereo not given) | 10.7% |
| Cn1c(=O)[nH]c(=O)c2c1nc(N1CCCCCC1)n2Cc1cccc2ccccc12 | 12.6% |
| CCOC(=O)C(Cc1ccccc1)NC(C)=O (stereo not given) | -0.49% |
| CC(=O)NC(Cc1ccccc1)C(C)=O (stereo not given) | 8.26% |
| COc1cc(CCC(=O)Nc2nnc(-c3cccnc3)s2)cc(OC)c1OC | 9% |
| O=C(O)c1cc(NCc2cccs2)ccc1N1CCOCC1 | 8.2% |
| COC(=O)c1cc(NC(=O)c2cccs2)ccc1N1CCOCC1 | 8.25% |
| Clc1cc(NCc2cccs2)ccc1N1CCOCC1 | 14.1% |
| CCOC(=O)c1cc(NC(=O)c2cccs2)ccc1N1CCOCC1 | 10.9% |
| COC(=O)c1cc(NCc2c(F)cccc2Cl)ccc1N1CCOCC1 | 23.3% |
| COc1ccccc1CNc1ccc(N2CCOCC2)c(C(=O)O)c1 | 11.4% |
| CC(C)[C@H](NC(=O)c1ccccc1)C(=O)OCC(=O)N1CC2(C)CC1CC(C)(C)C2 (stereo not given in full) | -5.69% |
| Cc1ccc(S(=O)(=O)N2CCN(c3nc(CN4CCCC4)nc4sc(C)c(C)c34)CC2)cc1 | 6.41% |
| CC(C)OC(=O)CSc1nnc(-c2ccc(Cl)cc2Cl)o1 | 9.06% |
| O=C1OCCC1=COCCCCCOC=C1CCOC1=O | 3.03% |
| N#Cc1ccccc1NC(=O)CSc1n[nH]c(=O)n1C1CC1 | -2.21% |

Reference: PubChem BioAssay AID624330 (Southern Research Specialized Biocontainment Screening …, 2012)
